According to PubChem BioAssay (NCATS):
Inconclusive results are not listed. Calls of active or inactive are those of the source. Unless noted, the call rests on the fitted dose curve; in most records, active means well fitted curve in the direction sought with a large enough effect; inconclusive means small, poorly fitted or top-dose-only effect, or another doubt; inactive means no such curve, though single readings can be large; an effect the other way counts as inactive or inconclusive.

How the values were obtained:
[1] = Cellular Toxicity (caspase-3) N2a (AID 665);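 further: compound exposure lasted 16 h at 37 °C before readout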
Method in brief: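 Mouse N2a neuroblastoma cells (1500/well) were treated with compounds for 16 h at 37 °C, then caspase-3/7 activity was read by Caspase-Glo luminescence after 1 h at room temperature. Data were normalized to DMSO and 10 uM staurosporine; AC50 from Hill fits.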

[2] = Cellular Toxicity (caspase-3) NIH 3T3 (AID 666);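 further: caspase signal read after 16 h compound exposure; 0% = DMSO basal and 100% = 100 µM tamoxifen stimulation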
Method in brief: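 Mouse NIH 3T3 fibroblasts (1000 cells/well) were treated with compound for 16 hr at 37°C in complete medium; caspase-3/7 activity was read by Caspase-Glo luminescence. Normalized to DMSO and 100 uM tamoxifen; AC50 from Hill fits.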

[3] = Cellular Toxicity (caspase-3) Renal Proximal Tubule (AID 667);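 further: cells exposed to compound for 16 hours at 37 °C before detection; 0% = DMSO basal and 100% = 10 µM staurosporine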
Method in brief: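 AC50 derived by standard Hill fit of concentration-response data, normalized between DMSO basal and 10 uM staurosporine as 100% stimulation. Cells: primary rat kidney proximal tubule, 16 h treatment at 37 °C.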

[4] = target: Cytochrome P450 3A4 (Homo sapiens) (UniProt P08684); experiment: qHTS Assay for Inhibitors and Substrates of Cytochrome P450 3A4 (AID 884); further: series mostly up to about 57 µM; on the % scale 0 is the no-effect control and ±100 the full control effect; nearly all actives have a fitted effect of over 50% in size
Method in brief: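 20 nM human CYP3A4 with 25 uM Luciferin-PPXE (at KM) in 200 mM KPO4, preincubated 10 min with compound; NADPH regeneration started a 60 min RT reaction. Luciferin detected by luminescence, normalized to 57 uM ketoconazole as full inhibition.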

[5] = Cell Viability - LYMP2-001 (AID 921);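 further: series mostly up to about 92 µM; cells exposed to compound for 24 h at 37 °C; 0% = DMSO only and full inhibition = tetraoctylammonium bromide control wells; nearly all actives have a fitted effect of over 70% in size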
Method in brief: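 Steps: seed 2500 lymphoblastoid cells/well; 5 hr, 37 C; add compound; 24 hr, 37 C; CellTiter-Glo reagent, 30 min room temperature; read luminescence. Concentration-response modeled by Hill equation for AC50.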

[6] = MultiTox-Fluor Cytotoxicity Assay - LYMP1-001 - Dead Cells (AID 946);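 further: 0% = DMSO and 100% = tetraoctylammonium bromide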
Method in brief: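 AC50 from Hill fit of concentration-response; data normalized to DMSO (basal) and 15 uM tetraoctylammonium bromide (100%). LYMP1-001 lymphoblastoid cells, 2500/well, 16 hr compound at 37 C; dead-cell protease fluorescence, Ex/Em 485/520.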

[7] = MultiTox-Fluor Cytotoxicity Assay - LYMP1-001 - Live Cells (AID 947);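 further: 0% = DMSO only and full inhibition = tetraoctylammonium bromide control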
[8] = Cell Viability - LYMP1-002 - Assay at 16 hr (AID 948);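 further: 0% = DMSO alone and full effect = 92 µM tetraoctylammonium bromide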
Method in brief: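 Seed 2500 LYMP1-002 cells per well in complete medium and hold 5 hr at 37 C. Add compound across a concentration series and incubate 16 hr at 37 C. Add CellTiter-Glo, wait 30 min at room temperature, read luminescence.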

[9] = Confirmation and Secondary Assay for Modulators of Hemoglobin Beta Chain Splicing at IVS2 654 locus (AID 910);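 further: HeLa cells stably carrying EGFP split by mutant beta-globin IVS2-654 intron; % of control where 0% means no effect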
Method in brief: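 HeLa cells stably expressing EGFP interrupted by β-globin IVS2-654 intron, seeded overnight in Opti-MEM/2% FCS, then treated 2 days at 37 °C. Restored splicing read as total peak GFP intensity per well by laser scanning cytometry (488 nm excitation, 500–520 nm emission); 500 nM antisense PNA as control.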

[10] = Confirmation and Secondary Assay for Modulators of Hemoglobin Beta Chain Splicing at IVS2 705 locus (AID 930);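 further: HeLa cells stably expressing the EGFP-705 splicing reporter; series mostly up to about 46 µM; % of control where 0% means no effect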
Method in brief: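 HeLa cells stably carrying EGFP interrupted by mutant beta-globin IVS2-705 intron (CMV-driven) were seeded at 500 cells/well, treated next day with compound for 2 days at 37C; corrected splicing restores EGFP, read as total peak GFP intensity per well.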

[11] = target: Cytochrome P450 2C9 (Homo sapiens) (UniProt P11712); experiment: qHTS Assay for Inhibitors and Substrates of Cytochrome P450 2C9 (AID 883); further: potency means the concentration at half of the fitted maximal effect; nearly all actives have a fitted effect of over 60% in size
Method in brief: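 10nM CYP2C9 + 100uM Luciferin-H (=KM), 25mM KPO4; cpd 10 min 37C; NADPH regen, 60 min 37C; stop/detect with P450 Glo-Buffer 20 min; luminescence. Norm. to 57uM sulphaphenazole as full inhibition.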

[12] = target: Cytochrome P450 2C19 (Homo sapiens) (UniProt P33261); experiment: qHTS Assay for Inhibitors and Substrates of Cytochrome P450 2C19 (AID 899); further: on the % scale 0 is the no-effect control and ±100 the full control effect; nearly all actives have a fitted effect of over 60% in size
Method in brief: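 Luminescent read-out of luciferin formed from Luciferin-H EGE (10uM, equal to KM). Enzyme 5nM in 50mM KPO4; compound added, 10 min at 37C, then NADPH regenerating system for 60 min at 37C. Full inhibition defined by 57uM ketoconazole.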

[13] = qHTS Assay for Identification of Small Molecule Agonists for Hypoxia Response Element Signaling Pathway (AID 914; active means well fitted activation curve with a large enough effect in the signal ratio, with a control signal flat, not every such curve was filed as active; the % refers to the signal ratio; further: % of control where 0% means no effect); conditions: ME-180 HRE-bla reporter, beta-lactamase ratio, CoCl2, 17 h; stronger effect = higher value
Method in brief: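 ME-180 cells carrying an HRE-driven beta-lactamase reporter were treated with compounds in a titration series plus an EC50 level of CoCl2 for 17 h at 37 degrees Celsius; CCF4 readout as the 460nm/530nm ratio gave AC50 values.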

[14] = target: Cytochrome P450 3A4 (Homo sapiens) (UniProt P08684); experiment: qHTS Assay for Activators of Cytochrome P450 3A4 (AID 885); further: nearly all actives have a fitted effect of over 65% in size
Method in brief: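 20nM CYP3A4 + 25uM Luciferin-PPXE (=KM), 200mM KPO4; cpd 10 min RT; NADPH regen, 60 min RT; stop w/ detection buffer, 20 min; luminescence. Normalized to 57 uM ketoconazole.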

Chain of Cytochrome P450 3A4 (Homo sapiens) (P08684 whole entry, looked up): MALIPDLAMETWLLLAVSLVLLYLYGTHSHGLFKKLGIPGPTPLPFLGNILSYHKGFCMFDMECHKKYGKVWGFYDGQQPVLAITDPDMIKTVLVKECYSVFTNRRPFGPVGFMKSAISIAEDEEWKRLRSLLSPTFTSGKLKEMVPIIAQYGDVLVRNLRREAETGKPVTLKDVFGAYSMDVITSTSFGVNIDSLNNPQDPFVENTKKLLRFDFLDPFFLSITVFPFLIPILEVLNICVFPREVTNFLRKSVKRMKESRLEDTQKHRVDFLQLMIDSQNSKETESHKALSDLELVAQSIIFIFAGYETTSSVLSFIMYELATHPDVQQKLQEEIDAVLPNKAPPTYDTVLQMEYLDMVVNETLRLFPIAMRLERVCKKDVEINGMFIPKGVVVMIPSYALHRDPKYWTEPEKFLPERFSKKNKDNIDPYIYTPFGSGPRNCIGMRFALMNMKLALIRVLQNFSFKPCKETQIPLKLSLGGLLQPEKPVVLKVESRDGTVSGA
Chain of Cytochrome P450 2C9 (Homo sapiens) (P11712 whole entry, looked up): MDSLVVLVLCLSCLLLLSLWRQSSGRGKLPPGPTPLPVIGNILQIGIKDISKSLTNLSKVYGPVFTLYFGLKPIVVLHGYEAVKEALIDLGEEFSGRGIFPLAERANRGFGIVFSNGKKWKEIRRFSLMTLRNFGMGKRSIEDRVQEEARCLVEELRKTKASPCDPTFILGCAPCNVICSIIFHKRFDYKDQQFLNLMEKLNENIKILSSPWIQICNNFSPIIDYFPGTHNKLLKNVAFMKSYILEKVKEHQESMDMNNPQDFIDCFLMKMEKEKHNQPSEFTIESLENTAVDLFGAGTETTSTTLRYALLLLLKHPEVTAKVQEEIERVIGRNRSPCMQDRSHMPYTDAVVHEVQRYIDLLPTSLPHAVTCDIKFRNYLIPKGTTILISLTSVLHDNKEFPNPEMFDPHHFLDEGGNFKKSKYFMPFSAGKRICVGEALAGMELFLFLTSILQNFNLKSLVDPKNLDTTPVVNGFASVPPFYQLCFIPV
Chain of Cytochrome P450 2C19 (Homo sapiens) (P33261 whole entry, looked up): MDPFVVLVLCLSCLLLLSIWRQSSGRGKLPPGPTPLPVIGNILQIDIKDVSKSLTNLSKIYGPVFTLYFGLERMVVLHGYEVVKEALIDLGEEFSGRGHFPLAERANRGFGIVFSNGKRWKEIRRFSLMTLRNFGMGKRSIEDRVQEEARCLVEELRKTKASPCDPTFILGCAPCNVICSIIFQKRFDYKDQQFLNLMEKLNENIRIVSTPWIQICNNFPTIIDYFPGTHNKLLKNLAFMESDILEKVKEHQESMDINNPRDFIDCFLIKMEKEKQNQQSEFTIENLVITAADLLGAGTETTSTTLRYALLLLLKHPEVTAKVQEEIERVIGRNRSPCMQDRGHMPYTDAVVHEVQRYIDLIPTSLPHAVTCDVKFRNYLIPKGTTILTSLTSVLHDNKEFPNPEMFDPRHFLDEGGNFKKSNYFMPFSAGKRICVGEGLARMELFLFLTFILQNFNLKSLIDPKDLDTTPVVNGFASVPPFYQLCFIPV

FC(F)(F)C(Cl)Br (stereo not given)
inactive: outcome [1] | outcome [2] | outcome [3] | outcome [4] | outcome [5] | outcome [6] | outcome [7] | outcome [8]

Cn1c([N+](=O)[O-])cnc1COC(N)=O
inactive: outcome [4] | outcome [9] | outcome [10]

C/C=C/C(=O)N(CC)c1ccccc1C
inactive: outcome [4] | outcome [9] | outcome [10]

Cc1cc(=O)[nH]c(=S)[nH]1
inactive: outcome [1] | outcome [2] | outcome [3] | outcome [4] | outcome [9] | outcome [5] | outcome [10] | outcome [6] | outcome [7] | outcome [8]

CCCCCCCC(=O)OCC(COC(=O)CCCCCCC)OC(=O)CCCCCCC
inactive: outcome [1] | outcome [2] | outcome [3] | outcome [4] | outcome [5] | outcome [6] | outcome [7] | outcome [8]

NC(N)=NS(=O)(=O)c1ccc(N)cc1
inactive: outcome [4] | outcome [9] | outcome [10]

Cc1cccc(Nc2ccccc2C(=O)O)c1C
inactive: outcome [4] | outcome [9] | outcome [10]
active: Potency [11] 7.94 µM

O=C(Cn1ccnc1[N+](=O)[O-])NCCO
inactive: outcome [4] | Potency [12] | outcome [9] | outcome [10]

O=C(O)COC(=O)Cc1ccccc1Nc1c(Cl)cccc1Cl
active: Potency [11] 1.58 µM
inactive: activation [13] -4.27%

Cc1c(N(C)C)c(=O)n(-c2ccccc2)n1C
inactive: outcome [1] | outcome [2] | outcome [3] | outcome [4] | outcome [5] | outcome [6] | outcome [7] | outcome [8]

COc1ccc(O)cc1
inactive: outcome [1] | outcome [2] | outcome [3] | outcome [4] | outcome [5] | outcome [6] | outcome [7] | outcome [8]

CC(=O)Nc1cccc(O)c1
inactive: outcome [1] | outcome [2] | outcome [3] | outcome [4] | outcome [9] | outcome [5] | outcome [10] | outcome [6] | outcome [7] | outcome [8]

CC(N)CCCC(C)(C)O (stereo not given)
inactive: outcome [4] | outcome [9] | outcome [10]

Cc1cc(C)nc(NS(=O)(=O)c2ccc(N)cc2)n1
inactive: outcome [1] | outcome [2] | outcome [3] | outcome [14] | outcome [9] | activation [13] -4.03% | outcome [5] | outcome [10] | outcome [6] | outcome [7] | outcome [8]
